Source: PubChem
TEAD-YAP inh: TEAD-YAP interaction inhibition, primary screen, TEAD-YAP interaction inhibitor project, luminescence, HEK-TIYL cells | TEAD-Gal4/YAP UAS-luciferase luminescence | inhibition, % at 9.12 µM | hit rate 1.4% among 640,000; in the data active means inhibition above about 32%;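 further: 0% = median of test compound wells and 100% = reference inhibitor wells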
FBW7 activator: FBW7 E3 ligase activators, primary screen, biochemical, AlphaScreen, human. hit rate 0.13% among 650,000. normalized activity (activation), % at 26.1 µM. AlphaScreen FBW7–phospho-cyclin E peptide binding, activator screen; in the data active means normalized activity above about 1.9%;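 further: purified mutant Fbw7 with reduced substrate affinity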
GPR151 activ: activators of human GPR151, primary screen, cell-based, PathHunter beta-arrestin, luminescence; G-protein coupled receptor 151 (Homo sapiens), Q8TDV0; PathHunter beta-arrestin GPR151 cells; activation, % at 11.2 µM; hit rate 1% among 650,000; in the data active means activation above about 4.9%;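 further: 0% = median of compound wells and 100% = cells with positive control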
MITF primary: MITF inhibitors, primary screen, biochemical, AlphaScreen, human; AlphaScreen MITF homodimerization, bead proximity signal; inhibition, % at 2.6 µM; hit rate 0.91% among 650,000; AID 1259374, 2018; in the data active means inhibition above about 50%;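 further: 0% = vehicle wells with protein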
GPR151 confirm: GPR151 activators, triplicate retest, confirmation, cell-based, PathHunter beta-arrestin, luminescence; AID 1508609, 2020; GPR151 PathHunter beta-arrestin cells, 90 min; % of EA-reagent control over plate median; activation, % at 11.2 µM; shares compounds with GPR151 activ; 6,700 tested, under 10 active;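 active means mean percent activation across replicates above the confirmation screen cutoff of 4.91%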
GPR119 counter: GPR119 activators in beta-arrestin cells, counter-screen for GPR151 activator project, cell-based, PathHunter beta-arrestin, luminescence, triplicate; shares compounds with GPR151 activ; 90 min; 0 = compound-well median, 100 = enzyme-acceptor control; activation, % at 11.2 µM; hit rate 0.3% among 6,700; AID 1508611, 2020;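 active means mean percent activation in the counterscreen above 29.09%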;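 further: counterscreen on off-target GPR119 to flag nonselective hits from the GPR151 activator screen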
Target sequence (Q8TDV5 whole entry, looked up): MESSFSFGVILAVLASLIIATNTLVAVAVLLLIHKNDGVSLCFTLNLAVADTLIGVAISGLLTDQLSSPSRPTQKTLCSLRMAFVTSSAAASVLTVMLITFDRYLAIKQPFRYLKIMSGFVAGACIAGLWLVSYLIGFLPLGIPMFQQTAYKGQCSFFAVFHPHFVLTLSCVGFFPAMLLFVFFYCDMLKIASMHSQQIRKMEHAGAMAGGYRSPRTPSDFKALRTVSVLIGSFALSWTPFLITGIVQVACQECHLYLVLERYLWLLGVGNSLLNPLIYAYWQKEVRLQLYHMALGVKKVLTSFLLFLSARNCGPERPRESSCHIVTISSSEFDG
The depositor's hits bear a star; nt = not tested or not shown; ! = repeats disagree. In the library only some 3.4% were active in any assay of this set; here they are far more common.

SMILES	TEAD-YAP inh	FBW7 activator	GPR151 activ	MITF primary	GPR151 confirm	GPR119 counter
Cc1cc(C=C2C(=O)c3ccccc3C2=O)c(C)n1-c1ccc(S(N)(=O)=O)cc1	6	0	1	-6	nt	nt
O=S(=O)(c1ccc(F)cc1)n1nc(C(F)(F)F)c2cnccc21	6	0	5.3*	2	0	2
COc1ccc(I)cc1S(=O)(=O)N1CCN(Cc2ccccc2)CC1	4	0	1	3	nt	nt
COc1ccc(/C=C2\C(=O)NC(=O)N(c3ccccc3OC)C2=O)cc1	-3	0	4.9*	-4	0	10
O=C(N/N=C/C=C\c1ccco1)c1ccncc1	3	0	1	18	nt	nt
COc1ccc(NC(=O)COc2cccc(C)c2C)cc1	-19	0	7.5*	3	0	14
Cc1ccc2nc(Cl)c(C3CC(c4ccc(Br)cc4)=NN3S(C)(=O)=O)cc2c1 (centres undefined)	-3	0	5.1*	8	-1	3
COc1ccc(NC(=O)n2cc(C)cn2)cc1OC	-1	0	5.2*	16	0	-10
Cc1ccc(C(=O)Nc2ccc(C(=O)N/N=C/c3cccc(C)n3)cc2)cc1	14	0	6.1*	1	0	-3
CCN(CC(N)=O)S(=O)(=O)c1cc(Cl)ccc1Cl	-3	0	5.0*	-15	1	3
COc1cccc(/C=N/NC(=O)c2[nH]nc(-c3ccccc3)c2C)c1O	10	0	7.6*	25	0	-13
CCc1noc(C)c1C(=O)OCC(=O)Nc1cc(C)on1	5	0	5.3*	16	2	2
CC(C)(C)c1ccc(/C=C/C(=O)NCC2CCCO2)cc1 (centres undefined)	-45	0	2	1	nt	nt
O=C(Cn1c(=O)oc2cc(S(=O)(=O)N3CCCCCC3)ccc21)NC1CCCCC1	1	0	-1	8	nt	nt
CCN1CC=C2C(C#N)=C(N)C(C#N)(C#N)C(c3c(OC)ccc4ccccc34)C2C1 (centres undefined)	-8	0	5.6*	9	-1	-12
c1ccc(-n2cnc3c(Nc4ccc(N5CCOCC5)cc4)nc(-c4ccc(N5CCOCC5)nc4)nc32)cc1	2	0	0	3	nt	nt
CCOc1ccc(N2CCn3c2nnc(C(=O)NCc2ccc(Cl)cc2)c3=O)cc1	0	0	5.0*	4	0	-11
CC(=O)Cn1c(=O)c2c(nc3n(-c4ccccc4C)c(C)c(C)n23)n(C)c1=O	5	0	5.5*	18	-1	-1
CCOC(=O)c1c(C)[nH]c(C(=O)N/N=C\c2ccccc2)c1C	18	0	-1	18	nt	nt
CCOc1ccc(C(=O)Nc2ccc(S(=O)(=O)NC(C)(C)C)cc2)cc1OCC	2	0	5.9*	24	1	-4
CC(C)c1ccc(Cn2ccc3c4c(N)nc(NC5CC5)nc4ccc32)cc1	nt	0	6.5*	-4	6.5*	106*
COc1ccccc1/C=C1N=C(/C=C/c2ccc(C)cc2)OC\1=O	9	0	2	0	nt	nt
O=c1cc(/C=C/c2ccc3c(c2)OCO3)[nH]c2ccccc12	-17	0	0	13	nt	nt
CCOc1ccc(C(=O)NC2CC(C)(C)NC(C)(C)C2)cc1OCC	11	0	12*	12	-1	-10
CCCc1cc(=O)[nH]c(SCC(=O)Nc2cc3c(cc2C(C)=O)OCO3)n1	-4	0	6.3*	-7	0	-4
SMILES	TEAD-YAP inh	FBW7 activator	GPR151 activ	MITF primary	GPR151 confirm	GPR119 counter
CCCCNC(=O)C(CC)Sc1nnc(-c2ccccc2)c(-c2ccccc2)n1 (centres undefined)	1	0	5.5*	8	0	6
COc1ccccc1C1NC(=S)NC(C)=C1C(=O)c1ccccc1 (centres undefined)	3	0	2	9	nt	nt
Cc1csc(C(=O)O)c1NC(=O)c1ccc(F)cc1	-2	0	1	-1	nt	nt
CCCNc1nc(Nc2nccc3ccccc23)ncc1C	39*	0	5.1*	0	0	-1
Oc1ccccc1C(Nc1nccs1)c1ccc2cccnc2c1O (centres undefined)	24	-2	2	41	nt	nt
Nc1ccc(Oc2ccc(Cl)c3ccccc23)c(Cl)c1	2	0	11*	4	0	7
CC(C)=CCCC(C)CN1CCc2nnc(CNC(=O)c3ccccn3)n2CC1 (centres undefined)	2	0	6.8*	8	1	8
Cc1cnc(Cl)nc1NCCc1ccc(O)cc1	0	0	1	-2	nt	nt
COc1ccc(NC(=O)C(C)N(c2ccc(Cl)cc2)S(C)(=O)=O)cc1Cl (centres undefined)	6	0	0	9	nt	nt
O=S(=O)(Nc1ccc(-c2nc3ccccc3[nH]2)cc1)c1ccc(-n2cccn2)cc1	1	0	5.8*	-20	1	17
O=C(Nc1ccc(N2CCOCC2)cc1)C1CC(=O)N(Cc2ccccc2)C1 (centres undefined)	9	0	7.6*	1	0	-1
CC(C)(C)C(=O)Nc1c2c(nn1-c1ccc(Cl)cc1)CS(=O)(=O)C2	-5	0	-1	4	nt	nt
O=c1c(-c2ccccc2)[n+]([O-])c2ccccc2n1OCc1ccccc1[N+](=O)[O-]	8	0	6.0*	12	2	6
CS(=O)(=O)C1=C(O)C(=O)N(CCN)C1c1ccccc1 (centres undefined)	-17	0	0	-7	nt	nt
O=C(NC(c1ccccc1)c1ccc2cccnc2c1O)c1ccccc1 (centres undefined)	22	-2	1	24	nt	nt
COc1ccc(C(O)c2nccn2C)cc1OC (centres undefined)	-3	0	0	3	nt	nt
O=C(NC1CC1)c1cccc(Cl)n1	7	0	-2	21	nt	nt
COc1ccc(NC(C)C(=O)N/N=C/c2ccccc2Cl)cc1 (centres undefined)	6	0	7.3*	17	0	-7
Fc1ccc(-n2ncc3c(NC4CCCC4)ncnc32)cc1	-22	0	0	-6	nt	nt
CCCC(=O)n1nc(NCc2ccccc2)nc1NCc1ccccc1	-9	0	6.9*	11	0	-6
